{"source": "PubChem BioAssay AID2202239", "about": "(National Center for Advancing Translational Sciences (NCATS), 2025)", "note": "Active and inactive are the calls of the source. The call rests on the fitted dose curve; in most records, active means well fitted inhibition curve with a large enough effect; inactive means flat fitted curve, though single readings scatter. Square brackets hold non-standard residues; d marks the D form. Peptide text beside a SMILES is read from it. Dolaproine = CO[C@@H]([C@@H]1CCCN1)[C@@H](C)C(=O)O; Dil = CC[C@H](C)[C@H](NC)[C@@H](CC(=O)O)OC; NMeV = CN[C@H](C(=O)O)C(C)C"}
{"assay": "Identification of antibody-drug conjugate (ADC) payloads which are substrates of ATP-binding cassette drug efflux transporters: ABCB1-HeLa-KB-8-5-11 cell line with tariquidar", "details": "KB-8-5-11 (P-gp) + tariquidar, viability, CellTiter-Glo, 48 h", "excerpt": "Antibody-drug conjugates (ADCs) feature an antibody recognizing a specific protein joined to a potent toxic payload. Numerous antibody-drug conjugates have received FDA approval; however, clinical resistance arises. Resistance mechanisms include decreased expression or mutation of the antibody target, impaired payload release, or increased expression of ATP-binding cassette (ABC) efflux transporters associated with multidrug resistance. We therefore sought to characterize the interaction of ABC multidrug transporters with ADC payloads. We performed a high-throughput screen with 27 common ADC payloads using cells lines expressing ABC transporters P-glycoprotein (P-gp, encoded by ABCB1) or ABCG2 (encoded by ABCG2). Confirmatory assays were also performed using cells transfected to express P-gp, ABCG2, or MRP1 (encoded by ABCC1). Several commonly used ADC payloads were substrates of P-gp, including calicheamicin gamma1, monomethyl auristatin E, DM1, and DM4. All the pyrrolobenzodiazepines tested - SJG136, SGD-1882, SG2057, and SG3199 - were substrates of P-gp, ABCG2, and MRP1. […] These findings highlight the risk of transporter-mediated resistance with certain ADC payloads and underscore the importance of selecting payloads that evade ABC transporter recognition in future ADC development.\nHEK-293 cells were transfected with empty vector (pcDNA) or vector containing the human ABCB1 (MDR-19), ABCG2 (R-5), or ABCC1 gene (MRP1) and were maintained in EMEM with 2 mg/mL G418 added to maintain transporter expression. The HeLa derivative KB-3-1 and the P-gp overexpressing KB-8-5-11 subline were maintained in DMEM; KB-8-5-11 additionally received 100 ng/mL colchicine. H460 parental cells were obtained from the Division of Cancer Treatment and Diagnosis Tumor Repository, National Cancer Institute at Frederick, MD and were cultured in RPMI. The ABCG2 expressing subline H460 MX20 was generated by selecting H460 cells in 20 nM mitoxantrone. Media in all cases was supplemented with 10% FBS and 1% penicillin-streptomycin. We explored 27 common ADC payloads, in two orthogonal, paired cell line sets-a drug selected and transfected set for each transporter--to identify substrates of the ABC transporters P-gp and ABCG2. Compounds were sourced from Levena Biopharma (San Diego, CA), Selleck Chem (Houston, TX), ChemieTek (Indianapolis, IN), or Microsource Discovery Systems (Gaylordsville, CT). Screening was performed as previously described. Briefly, cells were plated at a density of 500 cells/well in 1536 well plates with compounds added using a 1536-head pin tool (Kalypsys, San Diego CA). Cells were incubated with cytotoxic drugs and processed with CellTiter Glo reagent (Promega, Madison, WI) to determine viability after 48 hours. P-gp substrates were identified by comparing compound activity between paired sets of low-expressing (sensitive) and over-expressing (resistant) cell lines."}
{"smiles": "CC[C@H](C)[C@@H]([C@H](N)CC(=O)N1CCC[C@H]1[C@H](OC)[C@@H](C)C(=O)N[C@@H](Cc1ccccc1)c1nccs1)N(C)C(=O)[C@@H](NC(=O)[C@H](C(C)C)N(C)C)C(C)C", "Potency": "0.0472 nM (active)"}
{"smiles": "CCc1c2c(nc3ccc(O)cc13)-c1cc3c(c(=O)n1C2)COC(=O)[C@]3(O)CC", "Potency": "298 nM (active)"}
{"smiles": "CC[C@]1(O)CC2CN(CCc3c([nH]c4ccccc34)[C@@](C(=O)OC)(c3cc4c(cc3OC)N(C)[C@H]3[C@@](O)(C(=O)OC)[C@H](OC(C)=O)[C@]5(CC)C=CCN6CC[C@]43[C@@H]65)C2)C1", "note": "(stereo partly drawn)", "Potency": "6.7 nM (active)"}
{"smiles": "COc1cccc2c1C(=O)c1c(O)c3c(c(O)c1C2=O)C[C@@](O)(C(=O)CO)C[C@@H]3O[C@H]1C[C@H](N)[C@H](O)[C@H](C)O1", "Potency": "236 nM (active)"}
{"smiles": "COc1ccc(C2=CN3C(=O)c4cc(OC)c(OCCCOc5cc6c(cc5OC)C(=O)N5C=C(c7ccc(N)cc7)C[C@@H]5C=N6)cc4N=C[C@H]3C2)cc1", "Potency": "59.4 nM (active)"}
{"smiles": "Cc1nc(Nc2ncc(C(=O)Nc3c(C)cccc3Cl)s2)cc(N2CCN(CCO)CC2)n1", "Potency": "13300 nM (active)"}
{"smiles": "CC[C@H](C)[C@@H]([C@@H](CC(=O)N1CCC[C@H]1[C@H](OC)[C@@H](C)C(=O)N[C@@H](Cc1ccccc1)C(=O)O)OC)N(C)C(=O)[C@@H](NC(=O)[C@@H](NC)C(C)C)C(C)C", "note": "(H-[NMeV]V[Dil][Dolaproine]F-OH)", "Potency": "37.5 nM (active)"}
{"smiles": "COC(=O)c1cc2c3c(cc(O)c2[nH]1)N(C(=O)c1cc2cc(OC)c(OC)c(OC)c2[nH]1)CC3CCl", "note": "(stereo not drawn)", "Potency": "0.6 nM (active)"}
